Some test systems named below: T-47D breast; BT-549 breast; SW-620 colon; MCF7 breast; HCT-116 colon; HCC-2998 colon; KM12 colon; MDA-MB-468 breast; MDA-MB-435 melanoma.
Holding throughout (assay): NCI-60 one-dose screen, 48 h (100 = growth as untreated, 0 = no growth, -100 = all killed)
Holding throughout (details): 10 µM unless noted

For 14 molecules, growth results are on record in PubChem BioAssay (NCI).

Structures are written as SMILES. The panel holds about 83,000 compounds, 20% with a hit somewhere; the sample as a whole holds those more often.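 48-hour exposure, single concentration, 96-well plates; percent growth endpoint where 0 means no net growth. Active: below 10.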 A number with no mark means an inactive call. The source made the active and inactive calls.

For the molecule `NC(=Nc1ccc(OCCCCCCCCn2cnnn2)cc1)c1ccccc1`, the growth with T-47D breast is 45.6%; with BT-549 breast it was 18.9%; in the assay on SW-620 colon, 22.5%; in the assay with MCF7 breast it was 13.4%; in the assay with HCT-116 colon it was 15.2%; in the assay with HCC-2998 colon, 17.1%. Besides, the growth in the assay with KM12 colon was 10.5%; in the assay with MDA-MB-468 breast it was 20.9%.
Turning to `COc1cccc(C(N)=Nc2ccc(OCCCCCCCCn3cncn3)cc2)c1`, the growth in the assay with T-47D breast is 52%; in the assay on SW-620 colon it was 21.2%; in the assay on MCF7 breast it was 18.3%; with HCT-116 colon, 12.5%; with HCC-2998 colon it was 23.4%; in the assay with MDA-MB-468 breast, 24.8%.
As to `Nc1cc(-c2c[nH]c3ccc(Br)cc23)nc2cc(-c3c[nH]c4ccccc34)nn12`, the growth is -60.5% (active) in the assay on T-47D breast; -21.4% (active) in the assay on BT-549 breast; -75.1% (active) in the assay on MDA-MB-435 melanoma; -83.2% (active) in the assay with SW-620 colon; -66.8% (active) with MCF7 breast; -65.4% (active) in the assay with KM12 colon. The growth with MDA-MB-468 breast is -81.8% (active).
As to `Cc1ccc(O)cc1Nc1nc(SCCN2CCOCC2)nc2c1cnn2CC(Cl)c1ccc(Br)cc1` (stereo not given), the growth with T-47D breast was -2.49% (active); in the assay with MDA-MB-435 melanoma it was 12.6%; with SW-620 colon it was 32.9%; in the assay on MCF7 breast, 5.88% (active); in the assay on HCT-116 colon it was 2.84% (active); in the assay on HCC-2998 colon, 1.63% (active). The growth in the assay on KM12 colon is 17%; with MDA-MB-468 breast, -55.7% (active).
Consider `ClC(Cn1ncc2c(Nc3cccc(Br)c3)nc(SCCN3CCOCC3)nc21)c1ccc(Br)cc1` (stereo not given), for which the growth is -2.99% (active) in the assay with T-47D breast; -4.97% (active) in the assay on MDA-MB-435 melanoma; -32.1% (active) in the assay with SW-620 colon; -5.44% (active) in the assay with MCF7 breast; 6.22% (active) in the assay on HCT-116 colon; 3.46% (active) in the assay on HCC-2998 colon. The growth in the assay with KM12 colon is -20% (active); in the assay on MDA-MB-468 breast, -18% (active).
In the case of `Fc1cccc(CNc2nc(SCCN3CCOCC3)nc3c2cnn3CC(Cl)c2ccc(Br)cc2)c1` (stereo not given), the growth with T-47D breast is 1.04% (active); in the assay on MDA-MB-435 melanoma, 10.6%; in the assay with SW-620 colon it was -38.2% (active); with MCF7 breast, 7.42% (active); in the assay on HCC-2998 colon, 12.2%; with KM12 colon, 8.48% (active). The growth in the assay on MDA-MB-468 breast was 3.38% (active).
As for `Fc1ccccc1CNc1nc(SCCN2CCOCC2)nc2c1cnn2CC(Cl)c1ccc(Br)cc1` (stereo not given), the growth is 14.2% in the assay on T-47D breast; 29.6% with MDA-MB-435 melanoma; -51% (active) with SW-620 colon; 21.3% in the assay on MCF7 breast; 26.1% in the assay on HCT-116 colon; 21.4% in the assay with HCC-2998 colon. The growth in the assay on KM12 colon was 8.13% (active); with MDA-MB-468 breast, 22.1%.
In the case of `CCN1C(=O)N(CC)C2NNC(Sc3c(C(=O)O)c4ccccc4n(CC(C)C)c3=O)=NC21` (stereo not given), the growth in the assay on T-47D breast is 72.5%; with MDA-MB-435 melanoma it was -51% (active); in the assay on SW-620 colon, 30.5%; with MCF7 breast, 8.53% (active); in the assay on HCC-2998 colon, 18.7%; with KM12 colon, 21.4%. Also, the growth in the assay on MDA-MB-468 breast is 7.22% (active).
Regarding `Nc1cc(-c2c[nH]c3ccc(Cl)cc23)nc2cc(-c3c[nH]c4ccccc34)nn12`, the growth was -5.16% (active) with T-47D breast; -51% (active) with MDA-MB-435 melanoma; -79.6% (active) with SW-620 colon; -68.3% (active) in the assay on MCF7 breast; -83.9% (active) with HCT-116 colon; -70.5% (active) in the assay with KM12 colon. Moreover, the growth in the assay on MDA-MB-468 breast is -72.3% (active).
With `O=C(N/N=C/c1ccc(Cl)cc1)c1ccc(OCc2nc3ccc(Cl)cc3[nH]2)cc1`, the growth is -19.6% (active) in the assay with T-47D breast; -15.7% (active) in the assay on MDA-MB-435 melanoma; -40.3% (active) in the assay with SW-620 colon; -21.7% (active) with MCF7 breast; 22.7% in the assay on HCT-116 colon; 18.2% in the assay with HCC-2998 colon. Moreover, the growth in the assay on KM12 colon was 52.9%; in the assay with MDA-MB-468 breast, 52.4%.
Consider `COc1ccc(NC(=O)Nc2nc3ccc([N+](=O)[O-])cc3s2)cc1`, for which the growth is 4.2% (active) in the assay with T-47D breast; 17.9% in the assay on BT-549 breast; 23% in the assay on MDA-MB-435 melanoma; 15% with SW-620 colon; 0.377% (active) in the assay on MCF7 breast; 19.2% in the assay on HCC-2998 colon. The growth in the assay on KM12 colon is 3.81% (active); with MDA-MB-468 breast, -7.85% (active).
As to `Nc1nnc(CS(=O)(=O)c2ccccc2)s1`, the growth is 102% in the assay on T-47D breast; 113% in the assay with MDA-MB-435 melanoma; 108% in the assay with SW-620 colon; 101% in the assay on MCF7 breast; 107% in the assay with HCT-116 colon; 103% in the assay on HCC-2998 colon. In addition, the growth is 101% in the assay on KM12 colon and 111% in the assay with MDA-MB-468 breast.
For the molecule `Cc1ccc(NC(=O)N/N=C/c2c[nH]c3ccccc23)c(C)c1`, the growth in the assay with T-47D breast is 46.7%; in the assay on BT-549 breast, 17.2%; in the assay with MDA-MB-435 melanoma, -14.3% (active); in the assay with SW-620 colon, 24.8%; with MCF7 breast, 7.55% (active); in the assay with KM12 colon it was -25.5% (active). In addition, the growth with MDA-MB-468 breast was 3.12% (active).
In the case of `COC(=O)c1c(C(=O)OC)c2ccc3c4ccccc4ccc3n2c1C(=O)C(C)Br` (stereo not given), the growth in the assay on T-47D breast was 36.5%; with MDA-MB-435 melanoma, 10.3%; with SW-620 colon it was 9.86% (active); in the assay with MCF7 breast it was 6.04% (active); with HCT-116 colon, 14%; in the assay with HCC-2998 colon, 67.9%. For the same molecule, the growth is 91.5% with KM12 colon and 50.7% with MDA-MB-468 breast.
